Assay results: PubChem BioAssay AID1159580 (chemical genetic matrix, 2015)
The whole screen tested about 5,500 compounds, of which about 2,000 (36%) were called active. Not shown: some 18% with an inconclusive outcome. Rule as the data show it: active = normalized growth mostly below about 0.91 (no sharp cut-off); inconclusive = no clear call, values can overlap the other calls; inactive = mostly above about 0.92. Some of the results follow.

Test: chemical genetic growth profiling, strain panel (AID 1159580);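 also: tested at 20 µM; growth read once vehicle control cultures reached saturation at 30 °C; 1 = growth at the plate median or of vehicle wells; lower values mean less growth of the strain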
Conditions: S. cerevisiae deletion strains, growth OD

Measured: normalized growth

COc1ccc2c(=O)ccoc2c1
inactive: locus YAL013W, strain DEP1, hits give low values 1.02 | locus YAL021C, strain ccr4, hits give low values 1.02 | locus YAL026C, strain drs2, hits give low values 1.02 | locus YAL030W, strain snc1, hits give low values 1.01 | locus YBL061C, strain skt5, hits give low values 1.01 | locus YBR009C, strain hhf1, hits give low values 1.02 | locus YBR021W, strain FUR4, hits give low values 0.979 | locus YBR023C, strain chs3, hits give low values 1.02 | locus YBR171W, strain sec66, hits give low values 1.04 | locus YBR229C, strain ROT2, hits give low values 1.01 | locus YBR231C, strain swc5, hits give low values 1.01 | locus YBR279W, strain paf1, hits give low values 1.02 | locus YCL011C, strain gbp2, hits give low values 1.02 | locus YCL016C, strain dcc1, hits give low values 1.02 | locus YCL029C, strain bik1, hits give low values 1.01 | locus YCL061C, strain MRC1, hits give low values 1.02 | locus YCL069W, strain vba3, hits give low values 1.02 | locus YCR088W, strain abp1, hits give low values 1.03 | locus YDL005C, strain med2, hits give low values 1.02 | locus YDL035C, strain GPR1, hits give low values 1 | locus YDL040C, strain nat1, hits give low values 1.02 | locus YDL074C, strain BRE1, hits give low values 1.02 | locus YDL101C, strain DUN1, hits give low values 1.02 | locus YDL134C, strain PPH21, hits give low values 1.02 | locus YDL185W, strain tfp1, hits give low values 1.01 | locus YDL192W, strain arf1, hits give low values 1.01 | locus YDR001C, strain nth1, hits give low values 1.02 | locus YDR069C, strain doa4, hits give low values 1.02 | locus YDR101C, strain arx1, hits give low values 0.995 | locus YDR137W, strain rgp1, hits give low values 1.03 | locus YDR150W, strain NUM1, hits give low values 1.03 | locus YDR159W, strain sac3, hits give low values 1.04 | locus YDR162C, strain NBP2, hits give low values 1.02 | locus YDR195W, strain ref2 1.08 | locus YDR297W, strain sur2, hits give low values 1.02 | locus YDR318W, strain mcm21, hits give low values 0.992 | locus YDR334W, strain swr1, hits give low values 1.02 | locus YDR335W, strain msn5, hits give low values 1.02 | locus YDR388W, hits give low values 1.01 | locus YDR392W, strain spt3, hits give low values 1.04 | locus YDR502C, strain sam2, hits give low values 1.01 | locus YEL003W, strain gim4, hits give low values 1.02 | locus YEL037C, strain rad23, hits give low values 1.02 | locus YEL061C, strain CIN8 (second series), hits give low values 1.02 | locus YEL061C, strain CIN8, hits give low values 1.01 | locus YER015W, strain faa2, hits give low values 1.03 | locus YER016W, strain bim1, hits give low values 1.02 | locus YER110C, hits give low values 1.01 | locus YER111C, strain swi4, hits give low values 1.01 | locus YER155C, strain BEM2 (second series), hits give low values 1 | locus YER155C, strain BEM2, hits give low values 1.02 | locus YER167W, strain BCK2, hits give low values 1.04 | locus YFR010W, strain ubp6, hits give low values 1.03 | locus YGL078C, strain dbp3, hits give low values 1.02 | locus YGL086W, strain mad1, hits give low values 1.01 | locus YGL167C, strain pmr1, hits give low values 1.03 | locus YGL173C, strain kem1, hits give low values 1.02 | locus YGL227W, strain vid30, hits give low values 1.03 | locus YGL240W, strain doc1, hits give low values 1.02 | locus YGL248W, strain PDE1, hits give low values 1.02 | locus YGL253W, strain hxk2, hits give low values 1.02 | locus YGR078C, strain PAC10, hits give low values 0.997 | locus YGR135W, strain pre9, hits give low values 0.978 | locus YGR229C, strain SMI1, hits give low values 1.04 | locus YGR252W, strain gcn5, hits give low values 0.825 | locus YHR013C, strain ard1, hits give low values 1.08 | locus YHR027C, strain rpn1, hits give low values 1.03 | locus YHR030C, strain SLT2, hits give low values 1.02 | locus YHR079C, strain IRE1 (second series), hits give low values 0.998 | locus YHR094C, strain hxt1, hits give low values 1.01 | locus YHR129C, strain ARP1, hits give low values 1.01 | locus YHR142W, strain chs7, hits give low values 1.03 | locus YHR200W, strain rpn10, hits give low values 0.997 | locus YIL066C, strain RNR3, hits give low values 1.01 | locus YIL073C, strain SPO22, hits give low values 1.04 | locus YIL125W, strain kgd1, hits give low values 1.02 | locus YIR030C, strain dcg1, hits give low values 1.01 | locus YJL092W, strain hpr5, hits give low values 1.02 | locus YJL095W, strain BCK1 (second series), hits give low values 1.02 | locus YJL095W, strain BCK1, hits give low values 0.991 | locus YJL115W, strain asf1, hits give low values 1.01 | locus YJL129C, strain trk1, hits give low values 1.06 | locus YJL134W, strain LCB3, hits give low values 1.02 | locus YJL154C, strain vps35, hits give low values 1.03 | locus YJL164C, strain tpk1, hits give low values 1.03 | locus YJL166W, strain qcr8, hits give low values 1.02 | locus YJL168C, strain set2, hits give low values 1.01 | locus YJL187C, strain SWE1 (second series), hits give low values 1.01 | locus YJL187C, strain SWE1, hits give low values 1.02
